The values below come from article PMC7862700, “An all-to-all approach to the identification of sequence-specific readers for epigenetic DNA modifications on cytosine”.

Sequence of ETV5 (P41161 whole entry, the tested form may be a part): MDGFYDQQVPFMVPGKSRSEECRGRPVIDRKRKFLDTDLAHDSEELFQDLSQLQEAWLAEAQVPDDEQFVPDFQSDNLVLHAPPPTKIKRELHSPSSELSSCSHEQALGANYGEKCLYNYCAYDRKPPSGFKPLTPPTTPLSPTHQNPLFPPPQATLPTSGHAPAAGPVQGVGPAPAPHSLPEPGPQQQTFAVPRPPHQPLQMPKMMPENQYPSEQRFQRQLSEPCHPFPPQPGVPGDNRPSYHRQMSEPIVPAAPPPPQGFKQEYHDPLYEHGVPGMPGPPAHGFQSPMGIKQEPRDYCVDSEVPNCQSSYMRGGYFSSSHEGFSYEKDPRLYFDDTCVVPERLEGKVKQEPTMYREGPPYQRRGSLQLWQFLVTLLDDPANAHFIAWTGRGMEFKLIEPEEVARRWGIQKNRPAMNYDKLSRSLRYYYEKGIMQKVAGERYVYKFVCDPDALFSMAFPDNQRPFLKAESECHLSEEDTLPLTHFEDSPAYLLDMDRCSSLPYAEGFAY

The first test concerns the target ETV5 (Homo sapiens, UniProt P41161 1-510). The test is described as follows: DAPPL (digital affinity profiling via proximity ligation, sequencing); 10 mM Tris-HCl pH 7.5, 50 mM NaCl, 1 mM DTT, 4% glycerol, room temperature, 30 min; GST-TFs on glutathione beads, 16-mer random dsDNA library, 0.1% formaldehyde crosslink after washing; high values mean tight binding. The note with it: protein: recombinant; tags: N-terminal GST; dsDNA, one strand shown. The method, boiled down:
(§1)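 The binding signal reported is, for every hexamer, its read frequency for a factor over its read frequency for the tag-only sample. Reads came from pools of yeast-expressed, GST-fused human transcription factors on glutathione beads, barcoded with DNA and mixed with that sample, which were incubated with 200 nmole of a random double-stranded 16-mer DNA library in Tris/NaCl/DTT/glycerol buffer at room temperature for 30 min. After washing, the pools were crosslinked with 0.1% formaldehyde, proximity-ligated with BsaI/T4 ligase for 1 h at 37 °C, PCR-amplified and sequenced on an Illumina NextSeq500.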
As for CCGCCG, the binding signal is 1.25 fold enrichment (6-mer frequency, TF over GST control).

For CGTATC, the binding signal is 1.13 fold enrichment (6-mer frequency, TF over GST control).

Take CACACT: the binding signal was 1.23 fold enrichment (6-mer frequency, TF over GST control).

Take TGGCAG: the binding signal was 1.07 fold enrichment (6-mer frequency, TF over GST control).

On to GTCCTC, for which the binding signal was 1.21 fold enrichment (6-mer frequency, TF over GST control).

As to GACTAC, the binding signal was 1.15 fold enrichment (6-mer frequency, TF over GST control).

On to CCAACA, for which the binding signal is 1.05 fold enrichment (6-mer frequency, TF over GST control).

Turning to GTACAA, the binding signal was 1.08 fold enrichment (6-mer frequency, TF over GST control).

As to TGCACC, the binding signal was 1.12 fold enrichment (6-mer frequency, TF over GST control).

As for CCCCCG, the binding signal is 1.08 fold enrichment (6-mer frequency, TF over GST control).

For CGACAC, the binding signal is 1.13 fold enrichment (6-mer frequency, TF over GST control).

In the case of CTGTCC, the binding signal is 1.41 fold enrichment (6-mer frequency, TF over GST control).

GCACCC: the binding signal was 1.11 fold enrichment (6-mer frequency, TF over GST control).

In the case of GACATC, the binding signal was 1.3 fold enrichment (6-mer frequency, TF over GST control).

With CACATA, the binding signal was 1.1 fold enrichment (6-mer frequency, TF over GST control).

For the sequence CGTACC, the binding signal was 1.17 fold enrichment (6-mer frequency, TF over GST control).

Consider GCTTGG, for which the binding signal is 1.02 fold enrichment (6-mer frequency, TF over GST control).

Regarding ACACAC, the binding signal was 1.15 fold enrichment (6-mer frequency, TF over GST control).

TGCGAC: the binding signal is 1.24 fold enrichment (6-mer frequency, TF over GST control).

For the sequence CCGTCA, the binding signal was 1.23 fold enrichment (6-mer frequency, TF over GST control).

The target in the next test is T1, SPIC (Homo sapiens, UniProt Q8N5J4 1-248).
T1 sequence: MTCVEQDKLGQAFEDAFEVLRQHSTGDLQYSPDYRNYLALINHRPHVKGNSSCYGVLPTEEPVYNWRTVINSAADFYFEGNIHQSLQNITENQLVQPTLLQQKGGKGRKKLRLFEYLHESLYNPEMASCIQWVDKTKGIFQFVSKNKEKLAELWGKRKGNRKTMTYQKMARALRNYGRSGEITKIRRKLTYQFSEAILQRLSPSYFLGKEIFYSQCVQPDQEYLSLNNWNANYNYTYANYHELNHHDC
The description is as above. The note with it: protein: recombinant; tags: N-terminal GST; dsDNA, one strand shown. The method, boiled down: as §1
For CACCCT, the binding signal is 1.13 fold enrichment (6-mer frequency, TF over GST control).

As to TGCGGA, the binding signal is 1.44 fold enrichment (6-mer frequency, TF over GST control).

Take CTCACC: the binding signal was 1.25 fold enrichment (6-mer frequency, TF over GST control).

Take GCCACT: the binding signal is 1.12 fold enrichment (6-mer frequency, TF over GST control).

Take TGTCAC: the binding signal is 1.31 fold enrichment (6-mer frequency, TF over GST control).

GCTACA: the binding signal was 1.33 fold enrichment (6-mer frequency, TF over GST control).

In the case of CCACAT, the binding signal was 1.29 fold enrichment (6-mer frequency, TF over GST control).

Regarding CACAAC, the binding signal is 1.25 fold enrichment (6-mer frequency, TF over GST control).

In the case of GGCCTC, the binding signal is 1.01 fold enrichment (6-mer frequency, TF over GST control).

As to GCTACC, the binding signal is 1.23 fold enrichment (6-mer frequency, TF over GST control).

On to ACAACC, for which the binding signal was 1.19 fold enrichment (6-mer frequency, TF over GST control).

On to CAACAT, for which the binding signal is 1.05 fold enrichment (6-mer frequency, TF over GST control).

Turning to CAAACT, the binding signal is 1.14 fold enrichment (6-mer frequency, TF over GST control).

Take TGCATG: the binding signal was 1.27 fold enrichment (6-mer frequency, TF over GST control).

Turning to GTCCTT, the binding signal was 1.23 fold enrichment (6-mer frequency, TF over GST control).

As to GGATGC, the binding signal was 1.2 fold enrichment (6-mer frequency, TF over GST control).

Turning to AGCGAC, the binding signal was 1.19 fold enrichment (6-mer frequency, TF over GST control).

On to AACCGG, for which the binding signal was 1.4 fold enrichment (6-mer frequency, TF over GST control).

ACCTGA: the binding signal was 1 fold enrichment (6-mer frequency, TF over GST control).

Consider CCCGGC, for which the binding signal was 1.11 fold enrichment (6-mer frequency, TF over GST control).

For the sequence CCGCCG, the binding signal was 1.22 fold enrichment (6-mer frequency, TF over GST control).

Turning to CGTATC, the binding signal is 1.19 fold enrichment (6-mer frequency, TF over GST control).

As to CACACT, the binding signal is 1.13 fold enrichment (6-mer frequency, TF over GST control).

On to TGGCAG, for which the binding signal is 1.05 fold enrichment (6-mer frequency, TF over GST control).

On to GTCCTC, for which the binding signal is 1.14 fold enrichment (6-mer frequency, TF over GST control).

Consider GACTAC, for which the binding signal was 1.13 fold enrichment (6-mer frequency, TF over GST control).

On to CCAACA, for which the binding signal is 1.01 fold enrichment (6-mer frequency, TF over GST control).

Consider GTACAA, for which the binding signal is 1.12 fold enrichment (6-mer frequency, TF over GST control).

As to TGCACC, the binding signal was 1.14 fold enrichment (6-mer frequency, TF over GST control).

As for CCCCCG, the binding signal was 1.14 fold enrichment (6-mer frequency, TF over GST control).

Regarding CGACAC, the binding signal is 1.15 fold enrichment (6-mer frequency, TF over GST control).

CTGTCC: the binding signal was 1.13 fold enrichment (6-mer frequency, TF over GST control).

Regarding GCACCC, the binding signal was 1.3 fold enrichment (6-mer frequency, TF over GST control).

On to GACATC, for which the binding signal is 1.26 fold enrichment (6-mer frequency, TF over GST control).

With CACATA, the binding signal is 1.07 fold enrichment (6-mer frequency, TF over GST control).

In the case of CGTACC, the binding signal was 1.14 fold enrichment (6-mer frequency, TF over GST control).

GCTTGG: the binding signal was 1.03 fold enrichment (6-mer frequency, TF over GST control).

On to ACACAC, for which the binding signal was 1.23 fold enrichment (6-mer frequency, TF over GST control).

For the sequence TGCGAC, the binding signal was 1.3 fold enrichment (6-mer frequency, TF over GST control).

CCGTCA: the binding signal is 1.13 fold enrichment (6-mer frequency, TF over GST control).

The target of a further test is ELF4 (Homo sapiens, UniProt Q99607 1-663). The description is as above. The note with it: protein: recombinant; tags: N-terminal GST; dsDNA, one strand shown. The method, boiled down: as §1
Sequence of ELF4 (Q99607 whole entry): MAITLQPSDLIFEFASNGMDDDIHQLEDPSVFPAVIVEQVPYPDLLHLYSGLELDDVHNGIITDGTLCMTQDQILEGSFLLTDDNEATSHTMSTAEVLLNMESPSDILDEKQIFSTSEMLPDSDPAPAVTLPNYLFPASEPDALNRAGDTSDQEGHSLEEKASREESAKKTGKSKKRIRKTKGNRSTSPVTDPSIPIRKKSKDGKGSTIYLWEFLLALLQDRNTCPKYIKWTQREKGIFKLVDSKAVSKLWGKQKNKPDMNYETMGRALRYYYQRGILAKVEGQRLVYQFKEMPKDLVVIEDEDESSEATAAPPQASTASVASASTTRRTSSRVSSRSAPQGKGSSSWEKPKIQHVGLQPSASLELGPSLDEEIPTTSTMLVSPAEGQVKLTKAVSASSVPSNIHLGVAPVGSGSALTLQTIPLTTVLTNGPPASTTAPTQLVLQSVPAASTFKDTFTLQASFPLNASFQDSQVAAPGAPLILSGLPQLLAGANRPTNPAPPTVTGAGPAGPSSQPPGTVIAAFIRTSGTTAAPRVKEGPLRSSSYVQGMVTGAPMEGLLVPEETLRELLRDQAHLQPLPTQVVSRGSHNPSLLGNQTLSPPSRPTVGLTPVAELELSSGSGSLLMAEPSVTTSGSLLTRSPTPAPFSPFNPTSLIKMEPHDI
Consider CACCCT, for which the binding signal is 1.24 fold enrichment (6-mer frequency, TF over GST control).

On to TGCGGA, for which the binding signal was 1.24 fold enrichment (6-mer frequency, TF over GST control).

As to CTCACC, the binding signal was 1.28 fold enrichment (6-mer frequency, TF over GST control).

In the case of GCCACT, the binding signal is 1.21 fold enrichment (6-mer frequency, TF over GST control).

In the case of TGTCAC, the binding signal is 1.22 fold enrichment (6-mer frequency, TF over GST control).

GCTACA: the binding signal was 1.18 fold enrichment (6-mer frequency, TF over GST control).

With CCACAT, the binding signal was 1.21 fold enrichment (6-mer frequency, TF over GST control).

As to CACAAC, the binding signal is 1.23 fold enrichment (6-mer frequency, TF over GST control).

GGCCTC: the binding signal is 1.12 fold enrichment (6-mer frequency, TF over GST control).

GCTACC: the binding signal was 1.24 fold enrichment (6-mer frequency, TF over GST control).

For ACAACC, the binding signal was 1.19 fold enrichment (6-mer frequency, TF over GST control).

As to CAACAT, the binding signal was 1.19 fold enrichment (6-mer frequency, TF over GST control).

Take CAAACT: the binding signal is 1.17 fold enrichment (6-mer frequency, TF over GST control).

Consider TGCATG, for which the binding signal is 1.08 fold enrichment (6-mer frequency, TF over GST control).

As to GTCCTT, the binding signal was 1.21 fold enrichment (6-mer frequency, TF over GST control).

Turning to GGATGC, the binding signal was 1.09 fold enrichment (6-mer frequency, TF over GST control).

For the sequence AGCGAC, the binding signal was 1.19 fold enrichment (6-mer frequency, TF over GST control).

Turning to AACCGG, the binding signal was 1.31 fold enrichment (6-mer frequency, TF over GST control).

Consider ACCTGA, for which the binding signal is 1.15 fold enrichment (6-mer frequency, TF over GST control).

Turning to CCCGGC, the binding signal was 1.19 fold enrichment (6-mer frequency, TF over GST control).

On to CCGCCG, for which the binding signal was 1.29 fold enrichment (6-mer frequency, TF over GST control).

Regarding CGTATC, the binding signal was 1.2 fold enrichment (6-mer frequency, TF over GST control).

As to CACACT, the binding signal was 1.23 fold enrichment (6-mer frequency, TF over GST control).

For the sequence TGGCAG, the binding signal was 1.02 fold enrichment (6-mer frequency, TF over GST control).

Regarding GTCCTC, the binding signal was 1.27 fold enrichment (6-mer frequency, TF over GST control).

As to GACTAC, the binding signal is 1.11 fold enrichment (6-mer frequency, TF over GST control).

For the sequence CCAACA, the binding signal was 1.13 fold enrichment (6-mer frequency, TF over GST control).

Consider GTACAA, for which the binding signal was 1.09 fold enrichment (6-mer frequency, TF over GST control).

Consider TGCACC, for which the binding signal is 1.19 fold enrichment (6-mer frequency, TF over GST control).

Consider CCCCCG, for which the binding signal is 1.18 fold enrichment (6-mer frequency, TF over GST control).

Turning to CGACAC, the binding signal was 1.21 fold enrichment (6-mer frequency, TF over GST control).

With CTGTCC, the binding signal is 1.28 fold enrichment (6-mer frequency, TF over GST control).

Take GCACCC: the binding signal is 1.22 fold enrichment (6-mer frequency, TF over GST control).

GACATC: the binding signal is 1.26 fold enrichment (6-mer frequency, TF over GST control).

Turning to CACATA, the binding signal was 1.1 fold enrichment (6-mer frequency, TF over GST control).

With CGTACC, the binding signal was 1.17 fold enrichment (6-mer frequency, TF over GST control).

GCTTGG: the binding signal was 1.07 fold enrichment (6-mer frequency, TF over GST control).

For the sequence ACACAC, the binding signal is 1.21 fold enrichment (6-mer frequency, TF over GST control).

Take TGCGAC: the binding signal was 1.27 fold enrichment (6-mer frequency, TF over GST control).

Consider CCGTCA, for which the binding signal is 1.26 fold enrichment (6-mer frequency, TF over GST control).
